Sampled rows, rich in hits. Any-hit rate of the full collection: about 12%.
HP1b chromo inh – blocks HP1-beta chromodomain binding to methylated histone tails. 390,000 tested, 0.56% active. P83916. AID 540317. AlphaScreen HP1-beta / biotin-H3K9me3 peptide binding. Potency, µM (highest dose often 114 µM), most hits filed as inhibitors; further: nearly all actives have a fitted effect of over 70% in size
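Compound inhibition of the preformed complex between 50 nM HP1-beta and 50 nM biotinylated H3K9me3 peptide was read by AlphaScreen. Buffer was PBS pH 7.4 with 0.01% Tween-20. Incubations ran 30 min at room temperature, with 10 ug/mL donor/acceptor beads.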
BAZ2B inh – BAZ2B (human) inhibition. AlphaScreen BAZ2B-H3K14Ac peptide displacement. Potency, µM (top dose mostly 114 µM), most hits filed as inhibitors. 360,000 tested, 4.4% active. AID 504333; further: nearly all actives have a fitted effect of over 60% in size
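BAZ2B (50 nM) with biotin-H3(5-23)K14Ac peptide (50 nM) in PBS pH 7.4, 0.01% Tween-20, preformed 30 min, then compound 30 min at room temperature; top concentration 110uM. AlphaScreen streptavidin donor/nickel chelate acceptor beads (10 ug/mL final), 20 min dark, signal read.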
G9a block – inhibitors of human histone lysine methyltransferase G9a; Potency, µM (top dose mostly 102 µM), most hits filed as inhibitors; 350,000 tested, 8.8% active; G9a H3K9 monomethylation, AlphaScreen, 2 h; AID 504332; Q96KQ7; further: nearly all actives have a fitted effect of over 75% in size
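Quantitative HTS format: methyltransferase activity on a biotin-tagged H3K9 peptide is measured by AlphaScreen, using a rabbit anti-monomethyl-H3K9 antibody with streptavidin donor and anti-IgG acceptor beads. Final levels are 20 nM enzyme, 500 nM peptide, 20 uM SAM; 2 h RT.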
Sfp inh – Sfp phosphopantetheinyl transferase inhibition. Potency, µM, usual class: inhibitors. Biochemical Sfp PPTase activity, qHTS. 310,000 tested, 3.5% active. AID 1490;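 further: the enzyme is Sfp with the accession as filed and its product quenches rhodamine fluorescence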
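Step 1, compound plus 15 nM Sfp-PPTase, 15 min, room temperature. Step 2, add rhodamine-CoA (5 uM) and BHQ-2-YbbR (12.5 uM). Step 3, read 525/598 nm fluorescence at 0 and 30 min.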
PLK1 PBD block – PLK1 (human) polo-box domain binding inhibition; 360,000 tested, 2.8% active; Plk1 PBD binding of FITC phosphopeptide, fluorescence polarization; P53350; Potency, µM, hits mostly inhibitors; AID 720504; further: series mostly up to about 57 µM; nearly all actives have a fitted effect of over 65% in size
JMJD2A Tudor – blocks the human JMJD2A Tudor domain; 390,000 tested, 4.4% active; O75164; AID 504339; AlphaScreen JMJD2A-Tudor / H3K4me3 peptide binding; Potency, µM (doses to about 114 µM), hits mostly inhibitors; further: nearly all actives have a fitted effect of over 50% in size
Each line names hits and unclear results; the compound was inactive in the other large screens. The call rests on the fitted dose curve; in most records, active means well fitted curve in the direction sought with a large enough effect; inconclusive means small, poorly fitted or top-dose-only effect, or another doubt; inactive means no such curve, though single readings can be large; an effect the other way counts as inactive or inconclusive.

c1coc(CN(Cc2ccco2)c2ncnc3c2oc2ccccc23)c1	BAZ2B inh inconclusive, G9a block 14µM, Sfp inh 28µM, JMJD2A Tudor 40µM
COc1ccc2c(C)cc(SCC(=O)Nc3nsc(-c4ccc(C)cc4)n3)nc2c1	none
Cn1cc(CCC(=O)NCCCc2ccccc2)c2ccccc21	G9a block inconclusive
COc1ccccc1CNc1nc(-c2ccc3c(c2)OCO3)nc2ccccc12	Sfp inh inconclusive (no result: HP1b chromo inh, BAZ2B inh, PLK1 PBD block, JMJD2A Tudor)
CC1(C)c2cc(O)ccc2OC1N1CCOCC1 (centres undefined)	G9a block 8.9µM
O=C(N/N=C/c1ccc2c(c1)OCO2)c1ccc2c(c1)OCCO2	none
O=C(CCl)Nc1cccc(S(=O)(=O)N2CCCCCC2)c1	G9a block 50µM
CN(C(=O)c1ccc(S(=O)(=O)c2cccc(Cl)c2)c([N+](=O)[O-])c1)C1CCCCC1	G9a block 32µM, JMJD2A Tudor inconclusive
Clc1nc(Oc2ccccc2)nc(-c2cn(-c3ccccc3)c3ccccc23)n1	BAZ2B inh inconclusive, G9a block 40µM, JMJD2A Tudor inconclusive
CN(Cc1ccccc1F)c1nc(-c2cccnc2)nc2ccccc12	none
Cc1ccc(-c2cc(-c3n[nH]c(=S)n3C)c3ccccc3n2)cc1	BAZ2B inh inconclusive, G9a block 2µM, Sfp inh inconclusive, PLK1 PBD block inconclusive, JMJD2A Tudor inconclusive
CC1=NCC(C)c2ccccc21 (centres undefined)	none (no result: HP1b chromo inh, BAZ2B inh, G9a block, Sfp inh, JMJD2A Tudor)
Cc1ccccc1NC(=O)CSc1nnc(-c2ccco2)n1N	HP1b chromo inh inconclusive, G9a block 7.9µM, PLK1 PBD block 19µM (no result: Sfp inh)
N#CC(C#N)=C1c2cc(S(=O)(=O)NCCO)ccc2-c2ccc(S(=O)(=O)NCCO)cc21	Sfp inh 56µM (no result: G9a block)
CCN(CC)C(=O)Cn1cc(C(=O)C(=O)N2CC=C(c3ccccc3)CC2)c2ccccc21	G9a block 50µM
Nc1nnc(CC(c2ccccc2)c2ccccc2)s1	none
O=C(c1ccc(F)cc1)N1CCN(c2ccc([N+](=O)[O-])cc2-n2cccc2)CC1	BAZ2B inh inconclusive, G9a block 50µM, JMJD2A Tudor inconclusive
Cc1[nH]c2ccccc2c1C(c1ccncc1)N1CCC(C)CC1 (centres undefined)	G9a block 28µM, PLK1 PBD block inconclusive, JMJD2A Tudor inconclusive
O=C(Nc1ccc(Oc2ccccc2)cc1)c1cnc2n(c1=O)CCS2	G9a block 56µM
O=C(c1ccc2ccccc2n1)N1CCN(c2ccccc2O)CC1	G9a block 45µM
C=C(Br)CN1[C@@H](Cc2ccccc2)[C@H](O)[C@@]23C=C[C@@H](C[C@@H]2S1(=O)=O)O3	none (no result: BAZ2B inh, G9a block, Sfp inh)
O=C(CSc1ccc(-c2ccco2)nn1)NC1CCCC1	G9a block inconclusive
COc1cc(-c2nc(-c3ccccn3)no2)cc(OC)c1OC	none
CC(Cl)C(=O)c1ccc2c(c1)CCN2C(=O)C1CC1 (centres undefined)	PLK1 PBD block 19µM
CC1(C)CC(=O)C(N=Nc2cc(S(=O)(=O)N3CCOCC3)ccc2Cl)=C(O)C1	BAZ2B inh 56µM, G9a block 50µM
COC(=O)[C@@]1(Cc2ccc(OC)cc2)[C@H]2c3cc(C(=O)N(C)C)n(Cc4ccc(Cl)c(C(F)(F)F)c4)c3C[C@H]2CN1C(=O)c1ccccc1	none (no result: HP1b chromo inh, BAZ2B inh, G9a block, PLK1 PBD block, JMJD2A Tudor)
N#CCN=C(c1ccccc1)c1ccccc1	none (no result: Sfp inh)
COc1cccc(C2/C(=C(\O)c3ccc4c(c3)OCCO4)C(=O)C(=O)N2CCCN2CCOCC2)c1OC (centres undefined)	G9a block 3.55µM
CCOC(=O)N1CCN(c2cc(=O)n(-c3ccccc3C)c(=O)[nH]2)CC1	none (no result: BAZ2B inh)
COc1ccc(C(C(=O)NC2CCCC2)N(CCO)C(=O)Cn2nnc(-c3ccc(C)o3)n2)cc1 (centres undefined)	none
Cc1nc(C)c(-c2ccc(SCC(=O)Nc3ccc(Cl)c(Cl)c3)nn2)s1	none (no result: Sfp inh, PLK1 PBD block)
COc1ccc(Cl)cc1NC(=O)CN(C)CC(=O)Nc1cc(OC)c(OC)c(OC)c1	none
COc1cc(Nc2cc(C)nc3ncnn23)cc(OC)c1	G9a block inconclusive
COc1ccccc1N1CCN(C(=O)CCCNC(=O)Cn2cnc3sc(C)c(C)c3c2=O)CC1	none
Oc1ccc(Nc2nc(-c3ccccc3)nc3ccccc23)cc1	BAZ2B inh inconclusive
COc1ccc(CCN2C(=O)CC(Nc3ccc(N4CCOCC4)cc3)C2=O)cc1OC (centres undefined)	BAZ2B inh 45µM, G9a block 14µM, JMJD2A Tudor inconclusive
COc1ccc(N(C(=O)c2cc(OC)c(OC)c(OC)c2)S(=O)(=O)c2ccc(C)cc2)cc1	none (no result: Sfp inh, PLK1 PBD block)
CCC(=O)N1CCc2cc(Br)cc(S(=O)(=O)N3CCCC(C(=O)Nc4cccc(F)c4)C3)c21 (centres undefined)	none (no result: Sfp inh, PLK1 PBD block)
CN(C)c1ccc(NC(=O)c2cccc(N3C(=O)CCC3=O)c2)cc1	G9a block 39.8µM
CCn1c(-c2cc3ccccc3cc2O)n[nH]c1=S	G9a block inconclusive, JMJD2A Tudor inconclusive
O=[N+]([O-])c1ccc(C(c2sc3nc(-c4ccco4)nn3c2O)N2CCN(Cc3ccccc3)CC2)cc1 (centres undefined)	BAZ2B inh inconclusive, G9a block inconclusive, JMJD2A Tudor inconclusive (no result: Sfp inh, PLK1 PBD block)
O=C(CNC(=O)c1ccncc1)OC(C(=O)Nc1cc(C(F)(F)F)ccc1Cl)c1ccccc1 (centres undefined)	none (no result: HP1b chromo inh, BAZ2B inh, G9a block, Sfp inh, PLK1 PBD block)
O=[N+]([O-])c1ccc(NC2CCCC2)cc1	none
FC(F)(F)c1cc(CCN2CCNC[C@H]2Cc2cccc3ccccc23)cc(C(F)(F)F)c1	BAZ2B inh 50µM, G9a block inconclusive, JMJD2A Tudor inconclusive (no result: Sfp inh)
CCCN1C(=O)/C(=C/c2c(NCCCOCC)nc3c(C)cccn3c2=O)SC1=S	none

From PubChem
